Screening results (PubChem BioAssay)
HT1080-NT tox: qHTS for induction of synthetic lethality in tumor cells producing 2HG: qHTS for the HT-1080-NT fibrosarcoma cell line; HT-1080-NT fibrosarcoma viability, CellTiter-Glo ATP luminescence, 48 h; Potency, µM (doses to about 46.1 µM), for inactives: top-dose activity, negative = less viability, usual class: cytotoxic; 1.6% of 360,000 active; AID 686970, 2013;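 further: NT is the 2HG producing partner of a matched IDH1 knockdown line; potency means the concentration at half of the fitted maximal effect; 0% = DMSO-treated cells and -100% = media-only wells without cells; nearly all actives have a fitted effect of over 55% in size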
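HT-1080-NT fibrosarcoma cells (2HG-overproducing), 750 cells/well in RPMI with 5% FBS, dosed after 2 h and incubated 48 h at 37C. CellTiter-Glo luminescence normalized to DMSO and no-cell wells; concentration-response curves fitted and classed.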
IL-1B inflam inh: qHTS for Inhibitors of Inflammasome Signaling: IL-1-beta AlphaLISA Primary Screen; THP-1 LPS/ATP IL-1B secretion, AlphaLISA, 16 h; stronger effect = lower value; activity change, % at 57.5 µM; 4.7% of 360,000 active; AID 743279, 2014; in the data active means activity change below about -50%; inconclusive means mostly about -30% to -49%
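Secreted IL-1B measured by AlphaLISA bead assay after 16 h compound exposure of THP-1 cells; compounds (final up to 57.5 uM) added 1 h before LPS (250 ng/mL) and ATP (1.25 mM) stimulation; lower signal means less secretion.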
DT40 TDP1 no CPT: qHTS for Inhibitors of human tyrosyl-DNA phosphodiesterase 1 (TDP1): qHTS in cells in absence of CPT; AID 686978, 2013; 15% of 420,000 active; DT40 Tdp1-/- hTDP1 cells, no CPT, ATP luminescence, 48 h; Potency, µM (top dose mostly 46.2 µM), for the others: at the top dose activity change, negative = growth inhibition, hits mostly inhibitors; further: potency means the concentration at half of the fitted maximal effect; nearly all actives have a fitted effect of over 55% in size
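No-CPT arm: Tdp1-/-;hTDP1 DT40 cells (400/well) plus compounds, incubated ≥48 hr at 37 °C. Readout CellTiter-Glo luminescence.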
TDP1 cell CPT: qHTS for Inhibitors of human tyrosyl-DNA phosphodiesterase 1 (TDP1): qHTS in cells in presence of CPT. chicken DT40 Tdp1-/-;hTDP1 cells + 20 nM CPT, ATP luminescence, 48 h. AID 686979, 2013. Potency, µM (doses to about 46.2 µM), for the others: top-dose activity change, negative = growth inhibition, usual class: inhibitors. 12% of 420,000 active; further: potency means the concentration at half of the fitted maximal effect; nearly all actives have a fitted effect of over 55% in size
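Chicken DT40 Tdp1-/- cells stably complemented with human TDP1 were seeded at 400 cells/well in medium containing 20 nM camptothecin, exposed to pin-transferred compounds, and grown at 37 °C for at least 48 hr. Viability was read as ATP luminescence.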
HT1080 IDH1KD tx: qHTS for induction of synthetic lethality in tumor cells producing 2HG: qHTS for the HT-1080-IDH1KD cell line; HT-1080 IDH1 knockdown viability, ATP luminescence, 48 h; Potency, µM (highest dose often 46.1 µM), for the others: at the highest dose activity, negative = toxicity, hits mostly cytotoxic; 2% of 360,000 active;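 further: potency means the concentration at half of the fitted maximal effect; 0% = DMSO wells and -100% = cell-free medium wells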
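In this qHTS, HT-1080 cells depleted of IDH1 are exposed for 48 h at 37 °C to compound titrations. Toxicity is scored from CellTiter-Glo luminescence, with DMSO as full viability and medium alone as none.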
uPA surface inh: qHTS for Inhibitors of Cell Surface uPA Generation. cell surface uPA generation assay, qHTS. Potency, µM (top dose mostly 38.3 µM), inactives show top-dose activity change, negative = inhibition, hits mostly inhibitors. 0.31% of 330,000 active. AID 540303, 2011; active means well fitted inhibition curve with a large enough effect; inconclusive means small, poorly fitted or top-dose-only effect; inactive means no such curve, though single readings can be large or run the other way; tested in mouse RAW 264.7 cells; further: potency means the concentration at half of the fitted maximal effect; nearly all actives have a fitted effect of over 55% in size
Numbers without * were called inactive; ? = inconclusive; . = not tested or not shown; [ ] = another dose, or the depositor's remark. This is a sample that favours compounds with a hit; in the whole collection about 19% have one here. Unless noted, the call rests on the fitted dose curve; in most records, active means well fitted curve in the direction sought with a large enough effect; inconclusive means small, poorly fitted or top-dose-only effect, or another doubt; inactive means no such curve, though single readings can be large; an effect the other way counts as inactive or inconclusive. Unless noted, on the % scale 0 is the no-effect control and ±100 the full control effect.

SMILES	HT1080-NT tox	IL-1B inflam inh	DT40 TDP1 no CPT	TDP1 cell CPT	HT1080 IDH1KD tx	uPA surface inh
CCCCOc1ccc(NC(=S)Nc2cc(C)nc(SCCCC)n2)cc1	18.3%	11.1	2.91µM*	5.8µM*	23.4%	1.2%
Cc1ccccc1Nc1c(-c2ccc(N3CCOCC3)cc2)nc2ccc(Cl)cn12	.	.	16.4µM*	18.4µM*	.	.
Cc1ccc(-c2csc3ncnc(Sc4nnnn4-c4ccccc4)c23)cc1	.	.	5.62µM*	7.08µM*	.	.
CC1=N/C(=C/c2ccc([N+](=O)[O-])cc2)C(=O)N1c1ccc(Cl)cc1Cl	1.7%	1.2	25.9µM*	?	-2.1%	12.9%
CC(C)CN(CCNC(=O)c1cn(C)c2ccc(S(=O)(=O)N3CCCCCC3)cc2c1=O)CC(C)C	.	.	-27.8%	7.4%	.	.
Cc1c(N=C2N=C(NC(=O)c3ccc(F)cc3)c3ccccc32)c(=O)n(-c2ccccc2)n1C	?	-8.1	23.1µM*	16.4µM*	24.7%	6.1%
COc1ccccc1OCC(=O)Nc1oc(-c2ccccc2)c(-c2ccccc2)c1C#N	-29.4%	5.8	-20.3%	-0.7%	-0.2%[9.24 µM]	0.1%
Cc1ccc(-n2nc3c(=O)n(C(C)C(=O)NCCC4=CCCCC4)nc(C)c3c2C)cc1 (configuration not stated)	-0.9%	-1.3	?	?	-11.5%	?
CC1(C)Cc2nc3scc(NC(=O)c4ccccc4)c3cc2CO1	8.5%	10.6	?	?	8.8%	?
CC(I)CCC(C)[n+]1cccc(I)c1 (configuration not stated)	.	.	4.0%	14.7%	.	.
CCOC(=O)N1CCN(Cc2nc3cc([N+](=O)[O-])ccc3n2C(C)C)CC1	.	.	?	20.6µM*	.	.
Nc1c(NC2CCCCC2)c2ccccc2oc1=O	-14.2%	19.2	16.4µM*	?	?	.
CCOC(=O)[C@@H]1[C@H]2COc3ccccc3[C@H]2N2C(=O)N(c3ccc(Br)cc3)C(=O)[C@]12C	-9.1%	-1.0	?	?	-12.0%	-10.6%
COc1ccc(C2C(C#N)=C(N)Oc3c2ccc2cccnc32)cc1OC (configuration not stated)	?	-9.6	2.59µM*	3.26µM*	0.651µM*	-17.9%
N#CCCn1cc(C(CC(=O)c2ccc(Br)cc2)C(=O)O)c2ccccc21 (configuration not stated)	7.3%	11.8	-2.5%	-13.1%	1.6%	1.4%
Cc1ccccc1N(CC(=O)NCc1ccccc1)C(=O)CCC(=O)Nc1nccs1	-24.7%	-17.3	?	-26.8%	11.5%	-2.2%
O=C(NCc1ccccc1)c1cc(C2COCCN2C(=O)CCc2ccccc2)on1 (configuration not stated)	21.4%	-13.5	-16.2%	7.4%	9.9%	.
COc1ccc(/C=C/C(=O)Nc2cccc(S(=O)(=O)N3CCOCC3)c2)cc1OC	-1.1%	9.8	16.4µM*	?	1.1%	-5.9%
O=[N+]([O-])c1ccc(Sc2nnnn2-c2ccccc2)c(Cl)c1	8.91µM*	5.9	20.6µM*	?	10µM*	.
COc1ccc(NC(=O)CSc2nnc3n2CCCCC3)cc1	-1.8%	-14.6	-2.6%	-0.3%	-14.3%	-3.7%
COc1cc2cc(-c3ccc(OC)c(OC)c3C)nc(N)c2cc1OC	8.2µM*	5.2	5.8µM*	5.17µM*	1.3µM*	-17.4%
COc1cc(C(=O)Nc2ccc(S(=O)(=O)N3CCCCC3)cc2)ccc1OCC(=O)N1CCOCC1	7.7%	30.7	-9.1%	-19.9%	13.2%	-5.1%
COc1ccc([N+](=O)[O-])cc1NC(=O)C(C)Sc1nc(-c2ccccc2)cs1 (configuration not stated)	-0.3%	9.7	?	18.4µM*	-2.2%	3.4%
CCCCNC(=S)N1CCN(c2nc3ccccc3s2)CC1	-23.5%	?	?	?	-0.9%	-3.0%
CCOC(=O)[C@@H]1[C@H]2COc3ccccc3[C@@H]2N2C(=O)N(c3ccc(C(F)(F)F)cc3)C(=O)[C@@]12C	-13.8%	1.1	23.1µM*	13µM*	-3.1%	-14.7%
SMILES	HT1080-NT tox	IL-1B inflam inh	DT40 TDP1 no CPT	TDP1 cell CPT	HT1080 IDH1KD tx	uPA surface inh
CCN1CCCC1CNC(=O)c1cnn(-c2nccc(-c3ccccc3F)n2)c1C (configuration not stated)	.	.	-18.5%	-2.5%	.	.
Oc1ccc(Cl)c2cccnc12	-6.8%	-29.8	1.84µM*	1.84µM*	-25.3%	-8.4%
C=C1C(=O)OC2CC1C(OC(C)=O)CC(C)=CCCC(C)=CCC[C@@]2(C)O (some centres not stated)	.	.	3.26µM*	2.91µM*	.	.
Cn1cnc([N+](=O)[O-])c1Sc1ccc(Br)cc1	-10.7%	?	?	?	-7.8%	?
Cc1ccc2nc(SCC(=O)NC3CCCc4ccccc43)[nH]c2c1 (configuration not stated)	?	6.5	16.4µM*	20.6µM*	?	-12.1%
CCCS(=O)(=O)N1CC(=O)N(c2cc(C)cc(C)c2)C(C)(C(=O)NC2CCCCCC2)C1 (configuration not stated)	.	.	-17.1%	-11.5%	.	.
C[C@H](NC(=O)c1nc[nH]c1C(=O)NCC(=O)OC(C)(C)C)C(=O)OC(C)(C)C	2.3%	14.8	?	?	-5.1%	0.8%
CCOC(=O)[C@@H]1[C@H]2COc3cc(OC)ccc3[C@@H]2N2C(=O)N(c3ccc(Cl)cc3)C(=O)[C@@]12C	-0.6%	-15.8	?	?	1.4%	10.4%
Cc1ccc(S(=O)(=O)Nc2cc(Cl)c(O)c3ncccc23)cc1	-22.6%	50.4	5.17µM*	2.31µM*	?	-8.9%
O=C1Nc2ccccc2Nc2ccc([N+](=O)[O-])cc21	3.0%	18.2	-31.5%	-16.5%	-0.9%	1.5%
O=C(Nc1ccc(NC(=O)c2ccco2)cc1)c1ccco1	-3.0%	-13.1	4.4%	-0.5%	-5.8%	-7.0%
Fc1ccc2nc(C3CCCCN3Cc3nc(CC4CC4)no3)[nH]c2c1 (configuration not stated)	-15.2%	-64.9*	?	-4.7%	-2.1%	-0.7%
COc1cccc(CN(C)C(=O)Cc2c[nH]c3ccccc23)c1	-15.5%	26.3	-14.6%	-26.4%	-12.1%	0.5%
O=C(NCCN1CCN(c2ccccc2)CC1)Nc1cccc(Br)c1	?	?	29.1µM*	?	0.0%	-2.1%
O=C(c1ccc(Cl)c(S(=O)(=O)N2CCCC2)c1)N1CCN(c2ccccc2)CC1	-13.3%	10.1	?	18.4µM*	-0.5%	0.3%
Cc1ccc(Nc2nc(NCc3cccs3)nc3ccsc23)c(C)c1	?	-51.0*	9.2µM*	23.1µM*	?	.
